From ChEMBL document CHEMBL4513216, “Probing the Open Global Health Chemical Diversity Library for Multistage-Active Starting Points for Next-Generation Antimalarials” (ACS Infect Dis, 2020) come the findings set out here.

The campaign covered roughly 69,000 compounds. About 8,600 (12%) showed an effect of 50% or more. Shown is part of a subset that was picked to be rich in strong results.

The test system of the test is Plasmodium berghei. The test can be described thus: Screen against P. berghei liver stage (PbLuc), transformed with Luciferase, at 10uM. It is filed as functional, HepG2. As to conditions: tested at 10 uM.
`CN1CCN(c2ccc(NC(=O)c3cccs3)c(C(F)(F)F)c2)CC1`: the INHIBITION is on record as -29%.
Then `Cc1ccnc(OC[C@]23COC[C@H]2CN(C(=O)c2ccnn2C)C3)n1`, with 43.1%.
Next, `O=C(NC1CCCC1)N1CCC2(CC1)CC(Oc1cccnc1)CO2` (stereo not given): 9.63%; `CCCNC(=O)NC(=O)CN1CCN(Cc2nccn2CC)CC1`: 5.308%; `c1ccc(CN2Cc3[nH]nc(COCC4CC4)c3C2)nc1`: 30.5%.
Then `CCn1c(NCc2ccc(OC)cc2)nc2c(C)nn(C)c2c1=O`, with 13.5%; and `CN1CCc2nnc(C3CCCN3S(=O)(=O)c3ccc(F)cc3)n2CC1` (stereo not given), with -9.08%; and `Cc1cc(-c2nccs2)nc(C2CCN(Cc3ccccn3)CC2)n1`, with 23.9%.
`Cc1cc(-c2cnc(NCc3cccnc3)nc2C(C)(C)C)on1`: the INHIBITION is given as 83.6%.
Next, `COc1cc(CNC(=O)c2c(C)noc2C)ccn1`: 32.15%; `Cc1nc(-n2nc(-c3cccs3)cc2N)[nH]c(=O)c1C`: 50.9%; `FC(F)(F)c1nc(NC2CCc3ncnn3C2)c2ccccc2n1` (stereo not given): 2.25%.
In the case of `c1coc(CN2CC[C@H]3O[C@@H](COCC4CC4)CC[C@H]32)c1`, the INHIBITION came out at 53.9%.
As to `O=S(=O)(C1CC1)N1CCC2(CC1)CC(Oc1cccnc1)CO2` (stereo not given), the INHIBITION was 26.7%.
Turning to `CNC(=O)CCN(C)CC1(c2ccc(Br)cc2)CC1`, the INHIBITION amounted to -0.532%.
Consider `Cc1cc(=O)[nH]c(-n2nc(-c3cccs3)cc2N)n1`, for which the INHIBITION is 20.9%.
Next, `Cc1oncc1C(=O)N1CC[C@H]2[C@H](C[C@@H](CN(C)C)N2CC2CC2)C1`: 33.5%; `CCCc1nc(C)cc(N2CCC3(CCC(=O)N(C4CC4)C3)CC2)n1`: -23.5%.
Then `COCCN1CCC(CN(CC2CCCO2)C(=O)COC)CC1` (stereo not given), with 26.8%; and `O=C(Cc1ccsc1)N1CCN(CC2CC2)c2ncccc2C1`, with 29.4%.
Next, `COc1ccc(NC(=O)CSc2ccc3nncn3n2)c(OC)c1`: 27%.
On to `CCOc1ccc(CN2CCOCC2c2[nH]ncc2C)cc1CO` (stereo not given), for which the INHIBITION came out at 29.65%.
For `COC(=O)CN(C(=O)c1ccc(-n2ccnc2)cc1)C1CC1`, the INHIBITION was 6.23%.
For `Cc1nn(C)c(N(C)C)c1CNCc1cccnc1N1CCOCC1`, the INHIBITION is given as -69.3%.
Next, `CN(C)C(=O)CO[C@H]1CN(Cc2ccc3c(c2)OCO3)[C@@H]2COC[C@H]12`: 47.4%; `O=C(N1CCCC1)N1CCn2c(Cn3cccn3)cnc2C1`: 38.1%; `Cn1c(=O)c2sccc2n(Cc2ccccc2)c1=O`: 36.8%.
`Cc1c(-c2cc(C(F)F)nc3sc(C(N)=O)c(N)c23)cnn1C`: the INHIBITION was found to be -17.2%.
Then `Cc1ccc(NC(=O)c2ccc(=O)n(CC(=O)Nc3nccs3)n2)cc1`, with 42.7%; and `O=C(c1sccc1Cl)N1CCC(Cn2cc(CO)nn2)CC1`, with 10.7%; and `CN(CC(=O)N(C)C1CCCCC1)Cc1nc2c(cnn2C)c(=O)[nH]1`, with 55.4%.
For `CC(C)n1cc(CN2CCCN(C(=O)C3(C)CCOCC3)CC2)cn1`, the INHIBITION is reported as 54.5%.
Then `CCCc1nnc(NC(=O)NC(CCO)c2cccs2)s1` (stereo not given), with -26.8%; and `COC(=O)c1cccn1C1CCN(CCN2C(=O)CCC2=O)CC1`, with 1.75%.
Then `Cn1ncc(C(=O)OCC2CCN(c3ccccc3)C2)c1C(F)F` (stereo not given), with 9.96%; and `Cc1occc1C(=O)N1Cc2nccn2CC(CN2CCCC2)C1` (stereo not given), with 31.2%.
As to `CC1=Nc2c(c(=O)[nH]n2C(C)C)C(c2ccc3nccnc3c2)S1` (stereo not given), the INHIBITION worked out at 58.5%.
Regarding `CCC1CCCCCN1C(=O)c1cc(C#N)c(SC)[nH]c1=O` (stereo not given), the INHIBITION turned out to be 49.9%.
Consider `CN(Cc1ccc(F)cc1)Cc1cc2c(cc1Br)OCCO2`, for which the INHIBITION amounted to 44.8%.
Then `CN(CC1CCOCC1)C1CCCN(c2ccccn2)C1` (stereo not given), with 18.805%; and `CC(C)CCN1CCC2(CC1)CN(C(=O)c1cnccn1)CCO2`, with -12.6%; and `COCCNC(=O)[C@H]1C[C@@H]2CCN(c3ccccc3)C[C@H]2O1`, with 10.5%.
In the case of `O=C(CN(C1=NCCCC1)c1ccccc1)c1ccc2c(c1)OCCO2`, the INHIBITION is given as 33.3%.
For the compound `CCOc1cc(C(=O)N2CCOCC2)cc2occc12`, the INHIBITION is recorded as 36.6%.
With `COCCn1cncc1CN1CCCC(C)(c2ccccc2)C1` (stereo not given), the INHIBITION was 30.1%.
Take `CCc1cc(-c2cc[nH]n2)nc(N2CCOCC2)n1`: the INHIBITION is listed as 17.5%.
Then `Nc1nnc(SCC(=O)NCC(O)c2ccccc2)s1` (stereo not given), with -17.2%.
Next, `NC(=O)N1C[C@H](NC(=O)c2cscn2)[C@@H]2OCCC[C@@H]21`: 60.2%.
Next, `CCn1nc(C)c(CNC(=O)c2nnc3ccccc3n2)c1C`: 58.2%; `Cc1cn[nH]c1C1COCCN1Cc1cscn1` (stereo not given): 25.85%.
`Fc1cccc(-c2nc(CN3CCCC3Cn3cncn3)co2)c1` (stereo not given): the INHIBITION is 7.12%.
Next, `CN(C)C(=O)Cn1cnc2c(Br)cccc2c1=O`: -14.1%; `CCOc1cc(CNCCCn2ccnc2)cc(Cl)c1OC`: 49.5%.
For the compound `O=C(O)C1CCCN(c2nc3c(-c4ccccc4)csc3c(=O)[nH]2)C1` (stereo not given), the INHIBITION is on record as 36.6%.
Next, `CCN(CC)c1ncc(CNC2CCc3ncnn3C2)s1` (stereo not given): -17.9%; `CC(CNC(=O)c1cccc(C#N)c1)N1CCc2ccccc21` (stereo not given): -8.51%; `CCN(CC)CCn1ccnc1-c1cccc(O)c1`: -18.8%.
For the compound `CC(NC(=O)Nc1ccc(N2CCCC2)nc1)c1nncn1C` (stereo not given), the INHIBITION came out at 9.54%.
`CC(C)N1CCC2(CC1)NC(=O)c1cc(Br)ccc1-n1nnnc12`: the INHIBITION is 58.2%.
Then `CCN(Cc1noc(CC(C)C)n1)Cc1ccccc1C`, with 42.4%.
`CCCOCCN1CCC2(CC1)CC(=O)N(Cc1cc(F)cc(F)c1)C2`: the INHIBITION is recorded as 64.1%.
Then `CC1(C)CNC(=O)CN(C(=O)CCc2ccccc2)C1`, with 40.4%.
For `O=C(COCCc1ccccc1)N1CCCC(n2cccn2)C1` (stereo not given), the INHIBITION was determined as 61.9%.
Then `O=C(c1ccco1)N1C[C@H]2CCCN(Cc3cccs3)[C@H]2C1`, with 37%; and `Cc1nc(NC2CCOCC2)cc(C2CCN2S(C)(=O)=O)n1` (stereo not given), with 30.6%.
Then `COC(=O)CCNC(=O)c1nc(NS(=O)(=O)c2ccccc2)sc1C`, with 32.2%.
For the compound `CC(C)N1CCC(CC(=O)NC(C(=O)O)c2cc(F)ccc2F)CC1` (stereo not given), the INHIBITION amounted to 52.1%.
Then `Cc1ccc(-c2nc(CN3CCn4c(C)nnc4C3)cs2)o1`, with -31.8%; and `CN1C(=O)COc2ccc(C(=O)Cn3cnc4ccccc4c3=O)cc21`, with -35.1%; and `c1cn2c(n1)CN(CC1CC1)CC(CN1CCOCC1)C2` (stereo not given), with 42.1%.
In the case of `O=C(Nc1cccnc1N1CCCC1)C1CCS(=O)(=O)C1` (stereo not given), the INHIBITION turned out to be -7.35%.
Then `CC(C)Nc1nc2c(s1)C(=O)CN(C)C2`, with 35.2%; and `CN(C)c1cc(CNC(=O)c2cccc(F)c2)ccn1`, with 24%; and `COc1ccc2c(c1)C1(CCN(Cc3ccccn3)CC1)N(C)CC2`, with -73.3%.
Take `COc1ccc(Cl)cc1C(=O)N1C[C@@H](NC(=O)N(C)C)[C@H](C(C)C)C1`: the INHIBITION is recorded as 0.76%.
Next, `CCCN1CCC2(C1)c1ccccc1S(=O)(=O)N2C` (stereo not given): 13.7%; `COc1cc(Oc2ccc(C(F)(F)F)cn2)ccc1CN1CCCC1`: 91.5%; `C=c1ccoc1=C1NN=C(CNCC2CCCN2c2cccnn2)O1` (stereo not given): 18.5%.
Then `COC(=O)c1cnc(C(=O)N(c2ccc(OC)c(F)c2)C(C)C)cn1`, with -54.5%; and `CC(=O)Nc1cccc2c1ccn2CC(=O)Nc1n[nH]c(CC(C)C)n1`, with 71.3%.
For the compound `CC(=O)OC1CN(c2nc3c(Cl)cccc3s2)C1`, the INHIBITION turned out to be -56.7%.
Turning to `CCc1n[nH]c(C2CN(C(=O)Cn3ccccc3=O)CCO2)n1` (stereo not given), the INHIBITION is 53%.
Take `COc1cc(N2C[C@@H]3COC[C@]3(COc3ccc(C#N)cn3)C2)ncn1`: the INHIBITION is recorded as 71.1%.
Regarding `CCN(C)c1ncnc2c1CCN(S(=O)(=O)c1ccccc1)CC2`, the INHIBITION is on record as 43.9%.
With `COCc1cc(O)nc(C2CCCN(Cc3cc(OC)ccc3F)C2)n1` (stereo not given), the INHIBITION was found to be 52.3%.
Then `Cn1cnc2c1CCN(Cc1csc(-c3ccc(F)cc3)n1)C2`, with -2.522%; and `COc1ccc(CN2CC[C@@H](O)[C@@H]2Cc2ccccc2)cc1`, with -23.7%; and `Cc1cc2n(n1)[C@@H](C(F)(F)F)C[C@@H](C1CCN(C(=O)C(C)C)CC1)N2`, with -26.2%.
Take `CCn1cc(NC(=O)N2CCN(CCSc3ccccc3)CC2)cn1`: the INHIBITION was found to be -32.35%.
Turning to `O=C(c1ccoc1)N1CCC2(CC1)COC(COc1ccccn1)C2` (stereo not given), the INHIBITION worked out at 73.6%.
Next, `CC(C)CN(Cc1ccsc1)C(=O)CCCn1cncn1`: 62.8%; `Cc1cc(F)ccc1N1CCCC(Nc2nccn3cnnc23)C1=O` (stereo not given): 25.4%.
Then `CCOC(=O)CCNC(=O)N1CCCC(CNC(=O)c2ccco2)C1` (stereo not given), with 15.7%.
Regarding `COc1ccccc1CN1CC[C@]2(C[C@@H](OCC(=O)N(C)C)CO2)C1`, the INHIBITION is 24.9%.
`CNS(=O)(=O)c1ccc(CNC(=O)N(C)CC(O)COC)cc1` (stereo not given): the INHIBITION was determined as 36.3%.
Consider `CC(O)Cc1cn(CC2CCN(C3CCSCC3)CC2)nn1` (stereo not given), for which the INHIBITION was 57.8%.
Then `Cc1csc(N2CCN(Cc3cnc(C)s3)CC2C)n1` (stereo not given), with 21.6%; and `CSc1ccc(NC(=O)NCC2CCCO2)cc1F` (stereo not given), with -81.9%.
Turning to `O=C(CCn1cccn1)NCC(c1cccs1)N1CCCC1` (stereo not given), the INHIBITION was 66.9%.
Next, `c1cncc(-c2noc(CNC3CCc4ncnn4C3)n2)c1` (stereo not given): 29.4%.
Then `CC1CCN(c2ccc(C(=O)N3CCCC3c3ccc[nH]3)cn2)CC1` (stereo not given), with 27%.
Then `COc1ncccc1CNC(=O)c1cc(Cl)ccn1`, with -22.8%; and `Cc1cc(C(=O)N2CCN(c3ccncc3Cl)CC2)n(C)n1`, with 10.3%; and `N#Cc1ccc(C(=O)N2CCn3c(Cn4cccn4)cnc3C2)cc1`, with 7.11%.
For `Cc1sc(CN)nc1-c1ccc(Cl)cc1`, the INHIBITION was found to be 5.11%.
